In the library only some 19% were active in any assay of this set; here they are far more common.
TDP1 cell noCPT: qHTS for Inhibitors of human tyrosyl-DNA phosphodiesterase 1 (TDP1): qHTS in cells in absence of CPT; DT40 Tdp1-/- hTDP1 cells, no CPT, ATP luminescence, 48 h; Potency, µM (titrated, usually from 46.2 µM), without a hit: top-dose activity change, negative = growth inhibition, hits mostly inhibitors; 420,000 tested, 15% active; AID 686978, 2013; also: potency is read from the fitted curve at half-maximal effect; % is scaled to controls: 0 for no effect and ±100 for the full control effect; nearly all actives have a fitted effect of over 55% in size
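Chicken DT40 Tdp1-/- cells complemented with human TDP1, screened without camptothecin (DMSO vehicle only), 400 cells/well. Compounds pin-transferred, cells incubated at 37 °C for at least 48 hr. Growth read as ATP-dependent luminescence (CellTiter-Glo, 30 min at RT).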
IL1B secr inh: inhibitors of inflammasome signaling (IL-1 beta secretion). THP-1 LPS/ATP IL-1B secretion, AlphaLISA, 16 h; stronger effect = lower value. activity change, % at 57.5 µM. 360,000 tested, 4.7% active. AID 743279; in the data active = activity change below about -50%; inconclusive = mostly about -30% to -49%; also: % is scaled to controls: 0 for no effect and ±100 for the full control effect
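THP-1 cells pretreated 1 hr with compounds (up to 57.5 uM final), then stimulated with LPS (250 ng/mL final) plus ATP (1.25 mM final); secreted IL-1B measured by AlphaLISA after 16 hr, decreased signal indicating inhibition.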
DT40 TDP1 CPT: growth inhibition of DT40 Tdp1-/-;hTDP1 cells with camptothecin (screen for TDP1 inhibitors). Potency, µM (titrated, usually from 46.2 µM), inactives show at the top dose activity change, negative = growth inhibition, most hits filed as inhibitors. chicken DT40 Tdp1-/-;hTDP1 cells + 20 nM CPT, ATP luminescence, 48 h. AID 686979. 420,000 tested, 12% active; also: potency is read from the fitted curve at half-maximal effect; % is scaled to controls: 0 for no effect and ±100 for the full control effect; nearly all actives have a fitted effect of over 55% in size
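Chicken DT40 Tdp1-/- cells complemented with human TDP1, 400 cells/well, exposed to compounds plus 20 nM camptothecin for at least 48 h at 37 C; viability read as ATP content by CellTiter-Glo luminescence.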
TDP1 block: inhibitors of human tyrosyl-DNA phosphodiesterase TDP1; Q9NUW8; recombinant TDP1, AlphaScreen DNA substrate cleavage; Potency, µM (doses to about 130 µM), inactives show top-dose activity change, negative = inhibition, hits mostly inhibitors; 350,000 tested, 0.28% active; AID 485290; also: potency is read from the fitted curve at half-maximal effect; % is scaled to controls: 0 for no effect and ±100 for the full control effect; nearly all actives have a fitted effect of over 40% in size
Target sequence (Q9NUW8 whole entry, looked up): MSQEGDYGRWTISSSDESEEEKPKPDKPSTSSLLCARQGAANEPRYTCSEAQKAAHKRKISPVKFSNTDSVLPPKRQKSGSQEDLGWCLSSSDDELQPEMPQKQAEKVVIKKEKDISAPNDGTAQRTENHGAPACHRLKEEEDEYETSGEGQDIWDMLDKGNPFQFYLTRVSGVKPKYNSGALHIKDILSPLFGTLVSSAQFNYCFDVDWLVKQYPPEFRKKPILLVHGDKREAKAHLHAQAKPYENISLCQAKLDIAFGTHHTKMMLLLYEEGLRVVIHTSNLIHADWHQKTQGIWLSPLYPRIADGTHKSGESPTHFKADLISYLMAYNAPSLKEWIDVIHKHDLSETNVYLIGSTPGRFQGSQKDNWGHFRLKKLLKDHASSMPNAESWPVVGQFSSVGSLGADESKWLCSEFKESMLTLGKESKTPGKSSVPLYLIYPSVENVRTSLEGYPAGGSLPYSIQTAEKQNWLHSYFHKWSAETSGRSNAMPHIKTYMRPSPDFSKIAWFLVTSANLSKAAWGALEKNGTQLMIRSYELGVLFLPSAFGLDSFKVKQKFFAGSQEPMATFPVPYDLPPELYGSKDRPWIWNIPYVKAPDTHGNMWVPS
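E. coli-derived human Tdp1, 1 nM final. Cpd preinc 15 min RT; substrate 15 nM final, 5 min RT; AS bead mix 10 ug/ml final, 10 min RT. Signal loss = tyrosine-FITC cleavage. No-enzyme wells = max signal.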
HepG2 viability: HepG2 cytotoxicity, counter-screen for TGF-b inhibitors. AID 588856. Potency, µM (doses to about 46.1 µM), for the others: at the highest dose activity change, negative = cytotoxicity, most hits filed as cytotoxic. HepG2 CAGA-GFP viability, ATP luminescence, 18 h. 410,000 tested, 0.76% active; also: potency is read from the fitted curve at half-maximal effect
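HepG2 CAGA-GFP cells (1000/well, DMEM with 1% FBS) received compound, then TGF-beta at 500 pg/mL final, and were incubated 18 hours at 37 degrees C. Viability was read by CellTiter-Glo luminescence. Media-only wells were set as complete cell-killing and DMSO as no toxicity.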
TGFb inhibitor: blocks TGF-b signaling; Potency, µM (titrated, usually from 46.1 µM), inactives show top-dose activity, negative = inhibition, actives largely listed as inhibitors; HepG2 CAGA-GFP TGF-b/SMAD3 reporter, GFP fluorescence, 18 h; TGF-beta stimulated, 500 pg/mL final; 410,000 tested, 1.2% active; AID 588855; also: potency is read from the fitted curve at half-maximal effect; % is scaled to controls: 0 for no effect and ±100 for the full control effect; nearly all actives have a fitted effect of over 65% in size
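Inhibition was scored as loss of TGF-beta-induced (500 pg/mL final, 18 hours, 37 degrees C) GFP in HEPG2 cells carrying a CAGA-GFP reporter, in DMEM with 1% FBS. Well GFP was summed per cell; Activity was normalised to unstimulated and stimulated DMSO wells, then concentration-response fitting.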
Active calls of the source: *; u = inconclusive; x = not tested or not shown; [ ] = dose if it differs, or a comment. Unless noted, calls follow the shape of the dose curve; as a rule, active = well fitted curve in the direction sought with a large enough effect; inconclusive = small, poorly fitted or top-dose-only effect, or another doubt; inactive = no such curve, though single readings can be large; an effect the other way counts as inactive or inconclusive.

SMILES	TDP1 cell noCPT	IL1B secr inh	DT40 TDP1 CPT	TDP1 block	HepG2 viability	TGFb inhibitor
O=S(=O)(CC=CCS(=O)(=O)c1ccccc1)c1ccccc1	-23%	-21	5%	x	-32%	4%
CC1=C(/C=C/C(C)=C/C=C/C(C)=C/C(=O)Oc2c(C)c(C)c3c(c2C)CC[C@@](C)(CCC[C@H](C)CCC[C@H](C)CCCC(C)C)O3)C(C)(C)CCC1	-22%	x	-3%	x	x	x
CN(CC(=O)Nc1ccccc1Cl)C(=O)c1cccc(S(=O)(=O)N2CCN(Cc3ccccc3)CC2)c1	9.2µM*	-15	12µM*	x	0%	u
CC(C)(C)c1ccc(C(=O)NC(=S)NNC(=O)c2cccs2)cc1	13µM*	0	23µM*	11%	-30%	-22%
CCOc1ccc(-c2csc(-c3nc(-c4ccc(Br)s4)cs3)n2)cc1	0%	x	13%	5%	2%	8%
Cc1c(NC(=S)NC(=O)c2ccccc2)c(=O)n(-c2ccccc2)n1C	-13%	4	1%	x	-24%	5%
COc1cc(O)c(C(=O)/C=C/c2ccccc2)c(OC)c1	18µM*	-106*	15µM*	14%[56.1 µM]	-52%	u
CC(=O)N1c2ccc(S(=O)(=O)NCCc3cccc(C)c3)cc2CC1C (centres undefined)	15µM*	x	15µM*	7%	-24%	-28%
Cc1c(C(=O)NC2CCCc3ccccc32)oc2ccc(S(=O)(=O)N3CCCC3)cc12 (centres undefined)	u	36	8.2µM*	3%	-3%	4%
O=C(NC(=S)Nc1ccccc1N1CCOCC1)c1ccccc1F	u	-8	u	3%	-1%	11%
O=C(N/N=C/c1cc([N+](=O)[O-])ccc1O)c1ccc2c(c1)OCCO2	1.5µM*	18	2.1µM*	8%	-13%	-11%
Cc1ccc(CN2C(=O)C(CC(C)C)Nc3ncnc(N4CCN(c5ccccc5)CC4)c32)cc1 (centres undefined)	21µM*	u	15µM*	5%	-21%	u
CCOC(=O)c1[nH]c2ccc(OCC)cc2c1NC(=O)CN1CCCC(C)C1 (centres undefined)	u	-17	u	6%	6%	24%
CSc1ccccc1OCc1cc(C(=O)NCC(C)Oc2cccnc2)no1 (centres undefined)	16µM*	-17	u	x	-16%	3%
CC1CC(C)CN(C(=O)C2CCN(S(=O)(=O)c3ccc4c(c3)CC(C)N4C(=O)C3CC3)CC2)C1 (centres undefined)	u	u	16µM*	2%	-25%	-11%
O=S(=O)(Nc1nc2ccccc2nc1N1CCN(CCO)CC1)c1cc(F)ccc1F	21%	13	23µM*	3%	-1%	1%
Brc1cc2c(cc1Br)OCCOCCOCCOCCO2	10µM*	0	15µM*	-1%	-1%	-17%
COc1cc(OC)c(C(=O)/C=C/c2ccc(OCc3ccccc3)c(OC)c2)c(OC)c1	23µM*	-90*	23µM*	x	6%	0%
COc1ccccc1NC(=O)N(Cc1ccco1)Cc1cc2ccc(C)c(C)c2[nH]c1=O	4.1µM*	2	3.7µM*	6%	7%	u
Cc1cc(C(=O)COC(=O)c2ccc(O)cc2O)c(C)n1C(C)C	13µM*	7	18µM*	11%	-19%	-19%
CCOC(=O)N1CCN(C(=O)C2CCCN(c3nc4ccc(OCC)cc4s3)C2)CC1 (centres undefined)	u	-12	u	4%	6%	9%
COc1cc(C2CC(=O)Nc3n[nH]c(-c4ccccc4)c32)cc(OC)c1OC (centres undefined)	15µM*	5	8.2µM*	8%	-8%	17%
COC(=O)Nc1nc2ccc(SC(C)C)cc2[nH]1	3.3µM*	34	0.82µM*	6%[56.1 µM]	-11%	u
O=C(c1ccc(Br)cc1)N1CCN(c2ccccn2)CC1	u	0	-16%	x	-2%	-2%
COc1ccccc1OCCC(=O)NCc1ccc2c(c1)OCO2	u	40	u	-5%	-3%	-17%
SMILES	TDP1 cell noCPT	IL1B secr inh	DT40 TDP1 CPT	TDP1 block	HepG2 viability	TGFb inhibitor
CCc1ccc(N2C(=O)C3C4C=CC(CC4)C3C2=O)cc1 (centres undefined)	u	26	u	x	-15%	-28%
CCN(CC)c1ccc2cc(-c3nnc(-c4ccncc4)o3)c(=O)oc2c1	21µM*	9	12µM*	1%	-12%	89%
Cc1cnc(SCc2ccccn2)nc1C1CCCN(C(=O)c2coc3c2C(=O)CCC3)C1 (centres undefined)	23µM*	x	u	x	x	x
Cc1ccc(-n2c(C)cc(C(=O)OCC(=O)N3CCOCC3)c2C)cc1	-12%	0	-4%	5%	5%	-4%
C/C(=N\NC(=S)Nc1c(C)cccc1C)c1ccc(OC(F)F)cc1	9.2µM*	-13	10µM*	3%	-4%	u
COc1ccc(-c2csc(C(C)(O)c3ccccc3)n2)cc1OC (centres undefined)	u	-15	u	x	0%	2%
CCCN(CCC)C(=O)Cn1c(SCc2cccc(C(F)(F)F)c2)nc2cccnc21	u	x	u	1%	-38%	-27%
CN(C)c1ccc(-c2ccc([C@H]3[C@@H]4C=CCC[C@@]4(C)C(=O)N3Cc3ccccc3)c(F)c2)cc1	18µM*	0	23µM*	8%	-26%	u
CCOC(=O)c1sc2ncnc(NCC(c3cccs3)N(C)C)c2c1C (centres undefined)	u	3	29µM*	-1%	6%	-3%
C[C@@H]1C(=O)O[C@H]2[C@H]1CC[C@@]1(C)C(=O)C=C[C@@](C)(O)[C@H]21	-5%	6	4%	5%	2%	1%
COC(=O)[C@H]1C[C@@H]1[C@H](NS(=O)(=O)c1ccc(-c2ccccc2)cc1)c1ccccc1	x	x	x	4%	x	x
COc1ccc(NC(=O)C2CCN(S(=O)(=O)c3cccc4nonc34)CC2)cc1OC	-14%	17	-6%	1%	-7%	7%
